From publication PMC11006913

Legend:
Test in all cases: PBM; 200 nM protein, PBS
Details in all cases: dsDNA, one strand shown
[1] = biological target: HESX1 (Homo sapiens, UniProt Q9UBX0 95-180, R165K)
[2] = biological target: HOXB4 (Homo sapiens, UniProt P17483 148-234)
[3] = biological target: SHOX (Homo sapiens, UniProt O15266 103-189)
[4] = biological target: HESX1 (Homo sapiens, UniProt Q9UBX0 95-180)
[5] = biological target: HOXA4 (Homo sapiens, UniProt Q00056 201-287, R217L)
[6] = biological target: HOXB4 (Homo sapiens, UniProt P17483 148-234, V174I)
[7] = biological target: MSX2 (Homo sapiens, UniProt P35548 130-214, R199I)
[8] = biological target: ALX3 (Homo sapiens, UniProt O95076 139-225, N203Q)
[9] = biological target: SHOX (Homo sapiens, UniProt O15266 103-189, R173C)
[10] = biological target: ALX3 (Homo sapiens, UniProt O95076 139-225)
[11] = biological target: PROP1 (Homo sapiens, UniProt O75360 56-141)
[12] = biological target: HESX1 (Homo sapiens, UniProt Q9UBX0 95-180, R109Q)
[13] = biological target: PROP1 (Homo sapiens, UniProt O75360 56-141, R99H)
[14] = biological target: ALX3 (Homo sapiens, UniProt O95076 139-225, L168Q)
[15] = biological target: HESX1 (Homo sapiens, UniProt Q9UBX0 95-180, P111T)
[16] = biological target: ALX3 (Homo sapiens, UniProt O95076 139-225, L168V)
[17] = biological target: PROP1 (Homo sapiens, UniProt O75360 56-141, F88S)
[18] = biological target: MSX2 (Homo sapiens, UniProt P35548 130-214, F161Y)
[19] = biological target: HESX1 (Homo sapiens, UniProt Q9UBX0 95-180, F115L)
[20] = biological target: ALX3 (Homo sapiens, UniProt O95076 139-225, N203S)
ALX3 (Homo sapiens, UniProt O95076 139-225, N203S), sequence (O95076 139-225 N203S): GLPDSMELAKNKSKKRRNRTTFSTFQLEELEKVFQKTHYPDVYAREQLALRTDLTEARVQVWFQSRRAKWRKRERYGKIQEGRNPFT

ALX3 (Homo sapiens, UniProt O95076 139-225, L168Q), sequence (O95076 139-225 L168Q): as the sequence (O95076 139-225 N203S) above, with L30Q, S65N counted along it
SHOX (Homo sapiens, UniProt O15266 103-189, R173C), sequence (O15266 103-189 R173C): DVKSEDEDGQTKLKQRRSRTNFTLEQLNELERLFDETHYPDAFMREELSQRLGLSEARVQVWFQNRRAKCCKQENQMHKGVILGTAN
HOXB4 (Homo sapiens, UniProt P17483 148-234), sequence (P17483 148-234): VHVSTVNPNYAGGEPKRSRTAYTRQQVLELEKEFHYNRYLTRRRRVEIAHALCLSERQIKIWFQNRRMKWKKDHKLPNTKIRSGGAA
ALX3 (Homo sapiens, UniProt O95076 139-225, L168V), sequence (O95076 139-225 L168V): as the sequence (O95076 139-225 N203S) above, with L30V, S65N counted along it
ALX3 (Homo sapiens, UniProt O95076 139-225), sequence (O95076 139-225): as the sequence (O95076 139-225 N203S) above, with S65N counted along it
PROP1 (Homo sapiens, UniProt O75360 56-141), sequence (O75360 56-141): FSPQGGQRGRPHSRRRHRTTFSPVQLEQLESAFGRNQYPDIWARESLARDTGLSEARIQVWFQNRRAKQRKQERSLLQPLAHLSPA
PROP1 (Homo sapiens, UniProt O75360 56-141, R99H), sequence (O75360 56-141 R99H): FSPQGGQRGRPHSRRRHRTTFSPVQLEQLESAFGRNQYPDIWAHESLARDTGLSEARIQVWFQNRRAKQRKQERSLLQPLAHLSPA
HOXB4 (Homo sapiens, UniProt P17483 148-234, V174I), sequence (P17483 148-234 V174I): as the sequence (P17483 148-234) above, with V27I counted along it
HESX1 (Homo sapiens, UniProt Q9UBX0 95-180, R165K), sequence (Q9UBX0 95-180 R165K): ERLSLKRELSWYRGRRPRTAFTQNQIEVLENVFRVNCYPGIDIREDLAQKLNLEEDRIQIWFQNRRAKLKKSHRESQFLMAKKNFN
PROP1 (Homo sapiens, UniProt O75360 56-141, F88S), sequence (O75360 56-141 F88S): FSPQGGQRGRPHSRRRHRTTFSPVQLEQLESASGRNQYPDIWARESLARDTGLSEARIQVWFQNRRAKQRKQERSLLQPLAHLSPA
ALX3 (Homo sapiens, UniProt O95076 139-225, N203Q), sequence (O95076 139-225 N203Q): as the sequence (O95076 139-225 N203S) above, with S65Q counted along it
HESX1 (Homo sapiens, UniProt Q9UBX0 95-180, F115L), sequence (Q9UBX0 95-180 F115L): as the sequence (Q9UBX0 95-180 R165K) above, with F21L, K71R counted along it
HOXA4, sequence (Q00056 201-287 R217L): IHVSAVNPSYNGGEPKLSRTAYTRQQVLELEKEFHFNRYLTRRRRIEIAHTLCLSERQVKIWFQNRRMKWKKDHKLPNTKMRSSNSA
HESX1 (Homo sapiens, UniProt Q9UBX0 95-180, R109Q), sequence (Q9UBX0 95-180 R109Q): as the sequence (Q9UBX0 95-180 R165K) above, with R15Q, K71R counted along it
SHOX (Homo sapiens, UniProt O15266 103-189), sequence (O15266 103-189): as the sequence (O15266 103-189 R173C) above, with C71R counted along it
HESX1 (Homo sapiens, UniProt Q9UBX0 95-180), sequence (Q9UBX0 95-180): as the sequence (Q9UBX0 95-180 R165K) above, with K71R counted along it
MSX2 (Homo sapiens, UniProt P35548 130-214, F161Y), sequence (P35548 130-214 F161Y): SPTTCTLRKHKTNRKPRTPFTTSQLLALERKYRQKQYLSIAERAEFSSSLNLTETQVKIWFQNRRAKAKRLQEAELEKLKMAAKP
MSX2 (Homo sapiens, UniProt P35548 130-214, R199I), sequence (P35548 130-214 R199I): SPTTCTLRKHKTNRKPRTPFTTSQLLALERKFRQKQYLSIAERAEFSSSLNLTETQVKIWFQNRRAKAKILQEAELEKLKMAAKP
HESX1 (Homo sapiens, UniProt Q9UBX0 95-180, P111T), sequence (Q9UBX0 95-180 P111T): as the sequence (Q9UBX0 95-180 R165K) above, with P17T, K71R counted along it

Row | Sequence | binding signal [1] | binding signal [2] | binding signal [3] | binding signal [4] | binding signal [5] | binding signal [6] | binding signal [7] | binding signal [8] | binding signal [9] | binding signal [10] | binding signal [11] | binding signal [12] | binding signal [13] | binding signal [14] | binding signal [15] | binding signal [16] | binding signal [17] | binding signal [18] | binding signal [19] | binding signal [20]
1 | AATAATTA | 13 upbm affinity estimate (log intensity, higher = more binding, comparable within an allelic series) | 13.5 upbm affinity estimate (log intensity, higher = more binding, comparable within an allelic series) | 12.1 upbm affinity estimate (log intensity, higher = more binding, comparable within an allelic series) | 13 upbm affinity estimate (log intensity, higher = more binding, comparable within an allelic series) | 12.7 upbm affinity estimate (log intensity, higher = more binding, comparable within an allelic series) | 14.2 upbm affinity estimate (log intensity, higher = more binding, comparable within an allelic series) | 13.1 upbm affinity estimate (log intensity, higher = more binding, comparable within an allelic series) | 8.63 upbm affinity estimate (log intensity, higher = more binding, comparable within an allelic series) | 9.86 upbm affinity estimate (log intensity, higher = more binding, comparable within an allelic series) | 12.8 upbm affinity estimate (log intensity, higher = more binding, comparable within an allelic series) | 11.8 upbm affinity estimate (log intensity, higher = more binding, comparable within an allelic series) | 9.38 upbm affinity estimate (log intensity, higher = more binding, comparable within an allelic series) | 11.6 upbm affinity estimate (log intensity, higher = more binding, comparable within an allelic series) | 10.9 upbm affinity estimate (log intensity, higher = more binding, comparable within an allelic series) | 11.5 upbm affinity estimate (log intensity, higher = more binding, comparable within an allelic series) | 10.6 upbm affinity estimate (log intensity, higher = more binding, comparable within an allelic series) | 7.89 upbm affinity estimate (log intensity, higher = more binding, comparable within an allelic series) | 13.6 upbm affinity estimate (log intensity, higher = more binding, comparable within an allelic series) | 8.2 upbm affinity estimate (log intensity, higher = more binding, comparable within an allelic series) | 8.7 upbm affinity estimate (log intensity, higher = more binding, comparable within an allelic series)
2 | ATTAATGA | 11.4 upbm affinity estimate (log intensity, higher = more binding, comparable within an allelic series) | 13.5 upbm affinity estimate (log intensity, higher = more binding, comparable within an allelic series) | 11.5 upbm affinity estimate (log intensity, higher = more binding, comparable within an allelic series) |  | 12.9 upbm affinity estimate (log intensity, higher = more binding, comparable within an allelic series) | 14.1 upbm affinity estimate (log intensity, higher = more binding, comparable within an allelic series) |  | 8.5 upbm affinity estimate (log intensity, higher = more binding, comparable within an allelic series) | 9.51 upbm affinity estimate (log intensity, higher = more binding, comparable within an allelic series) | 12.3 upbm affinity estimate (log intensity, higher = more binding, comparable within an allelic series) | 11.2 upbm affinity estimate (log intensity, higher = more binding, comparable within an allelic series) | 8.79 upbm affinity estimate (log intensity, higher = more binding, comparable within an allelic series) | 10.9 upbm affinity estimate (log intensity, higher = more binding, comparable within an allelic series) | 10.3 upbm affinity estimate (log intensity, higher = more binding, comparable within an allelic series) |  | 9.84 upbm affinity estimate (log intensity, higher = more binding, comparable within an allelic series) | 7.87 upbm affinity estimate (log intensity, higher = more binding, comparable within an allelic series) |  | 7.87 upbm affinity estimate (log intensity, higher = more binding, comparable within an allelic series) | 8.58 upbm affinity estimate (log intensity, higher = more binding, comparable within an allelic series)
